Test results from PubChem BioAssay AID720531 (The Scripps Research Institute Molecular Screening Center, 2013).
Among all 1,000 compounds or so, about 270 (27%) were called active. Cut-off read from the data, not from the text of the source: active = inhibition above about 14%; inactive = the rest. The list is a sample of the results.

What follows are compounds tested against Methyl-CpG-binding domain protein 2 (Homo sapiens) (UniProt Q9UBB5) (assay: inhibitors of MBD2 binding to methylated DNA, confirmation, biochemical, TR-FRET, DNA-binding domain, human (AID 720531)). Settings: TR-FRET MBD2-DBD binding to methylated oligonucleotide; at 4.4 µM; hits give high values.
Sequence of Methyl-CpG-binding domain protein 2 (Homo sapiens) (Q9UBB5 whole entry, looked up, the tested form may be a part): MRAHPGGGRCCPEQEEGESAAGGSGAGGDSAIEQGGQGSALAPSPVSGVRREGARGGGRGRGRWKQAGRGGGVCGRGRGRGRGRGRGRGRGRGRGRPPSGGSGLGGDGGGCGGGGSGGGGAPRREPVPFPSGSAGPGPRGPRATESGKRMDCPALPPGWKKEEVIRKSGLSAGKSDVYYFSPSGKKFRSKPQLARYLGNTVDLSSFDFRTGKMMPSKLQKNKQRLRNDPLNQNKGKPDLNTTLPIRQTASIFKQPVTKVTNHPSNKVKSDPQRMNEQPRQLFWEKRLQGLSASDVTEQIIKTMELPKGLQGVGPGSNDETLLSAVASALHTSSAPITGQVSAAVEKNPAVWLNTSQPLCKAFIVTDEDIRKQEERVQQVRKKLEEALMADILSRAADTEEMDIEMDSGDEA

Row | SMILES | inhibition
1 | CN(C(=O)COC(=O)c1cc(-c2ccco2)nc2ccccc12)C1CCS(=O)(=O)C1 (stereo not given) | 32.3% (active)
2 | CN(C)[C@@H]1C(=O)C(C(N)=O)=C(O)[C@@]2(O)C(=O)C3=C(O)c4c(O)ccc(Cl)c4[C@@H](O)[C@H]3C[C@@H]12 | 0.76% (inactive)
3 | COC(=O)c1c(NC(=O)c2ccc(S(=O)(=O)N3CCOCC3)cc2)sc2c1CCN(C(C)C)C2 | 23.6% (active)
4 | COC(=O)c1cn(C)c2ccc(S(=O)(=O)N3CC(C)CC(C)C3)cc2c1=O (stereo not given) | 6.67% (inactive)
5 | Cc1cccc(NC(=O)C[C@H]2CC[C@H]3[C@@H](COc4ccc(NC(=O)Nc5ccccc5)cc4C(=O)N3C)O2)c1 | 8.99% (inactive)
6 | COC(=O)c1cccc(NC(=O)c2cccc(N3C(=O)CCC3=O)c2)c1 | 1.64% (inactive)
7 | CCOC(=O)c1ccc(-n2c(CCC(=O)O)ccc2-c2ccccc2)cc1 | -0.54% (inactive)
8 | COc1ccc(-n2cc(-c3ccccc3)c3c(=S)nc[nH]c32)cc1 | 3.57% (inactive)
9 | CNC(=O)C[C@H]1C(=O)N(c2ccc(OC)cc2)C[C@@H]1Cc1ccccc1 | 2.83% (inactive)
10 | Cc1c(C=O)n(C)n(-c2ccccc2)c1=O | 6.3% (inactive)
11 | C=CCn1c(=S)[nH]c2scc(-c3ccco3)c2c1=O | 27.2% (active)
12 | COC(=O)[C@]12C[C@H](CC(=O)NCCC(C)C)C(=O)N(CCc3ccc(OC)c(OC)c3)C1=C[C@H](C(C)(C)C)O[C@@H]2C | 2.11% (inactive)
13 | Cc1ccc(Cc2cnc(N)s2)o1 | 2.75% (inactive)
14 | Cc1ccc(-c2ccnc3nc(Sc4ncc(C(F)(F)F)cc4Cl)nn23)cc1 | 3.6% (inactive)
15 | c1ccc2cc3c(NCCN4CCOCC4)ccnc3cc2c1 | 25% (active)
16 | COC(=O)c1ccc2nc(C3CCCCC3)c(Cc3cccc(F)c3)n2c1 | 4.72% (inactive)
17 | Cc1c(NS(=O)(=O)c2cc(C(=O)NCCc3ccc(F)cc3)cc(Cl)c2Cl)c(=O)n(-c2ccccc2)n1C | 3.66% (inactive)
18 | O=c1ccc2c(-c3ccccc3S(=O)(=O)O)c3ccc(O)c(O)c3oc-2c1O | 94.4% (active)
19 | COc1nc(N(C)C)nc(N2CC(=O)N(CCNS(=O)(=O)c3ccc(C)cc3)C2=N)n1 | 3.06% (inactive)
20 | COc1ccc2[nH]c3c(C)c4cc[n+](C)cc4c(C)c3c2c1 | 109% (active)
21 | Cc1ccccc1NC(=O)CN1C(=O)N/C(=C\c2cccn2-c2cccc(C(=O)O)c2)C1=O | 21.2% (active)
22 | CCN(CC)CCOc1ccc2c(c1)C(=NNC(=O)c1ccccn1)c1cc(OCCN(CC)CC)ccc1-2 | 112% (active)
23 | Nc1ccccc1C(=O)NC1CCCCNC1=O (stereo not given) | 0.65% (inactive)
24 | CCOC(=O)CCP(=O)(O)C(O)(c1ccccc1)c1ccccc1 | 5.44% (inactive)
25 | C=CCN1C(=O)c2ccc(C(=O)N3CCC(C(=O)OCC)CC3)cc2C1=O | 4.08% (inactive)
26 | COc1ccc(COC[C@H](CC(C)C)N2CCN(C(=O)c3cccc(C(F)(F)F)c3)CCC2=O)cc1 | 5.45% (inactive)
27 | COc1ccc(CNC(=O)c2c[nH]c3c(OC)cc(OC)cc3c2=O)cc1 | 3.79% (inactive)
28 | Cc1cc(C)c2nc3nc(C)cc(C)c3c(N)c2c1 | 45.1% (active)

Row | SMILES | inhibition
29 | COc1ccccc1C(=O)NNC(=O)CCN1C(=O)/C(=C\c2ccccc2)SC1=S | 1.72% (inactive)
30 | CCOc1ccc(NC(=O)c2cc(C)nc3ccccc23)cc1 | 1.13% (inactive)
31 | CN(C)CCNC(=O)c1ccc(Cl)c2cc3ccccc3nc12 | 68.7% (active)
32 | Cc1cccc(CN2CCN(C3CN(Cc4cn(Cc5cc(C)cc(C)c5)nn4)S(=O)(=O)C3)CC2)c1 (stereo not given) | 1.92% (inactive)
33 | Cc1ccc(C(=O)Nc2ccc3c(c2)OCO3)cc1S(=O)(=O)N1CCCCC1 | 5.06% (inactive)
34 | CC(C)Oc1ccc(C2NC(=O)NC2=O)cc1 (stereo not given) | 6.62% (inactive)
35 | CCOc1cc(-c2noc(CCCC(=O)NC3CCCCC3)n2)ccc1OC | 7.12% (inactive)
36 | C=CC1=C(C(=O)O)N2C(=O)[C@@H](NC(=O)/C(=N\OCC(=O)O)c3csc(N)n3)[C@H]2SC1 | 104% (active)
37 | O=C(CC1CCCCC1)Nc1c2c(nn1-c1ccc(F)cc1)CS(=O)(=O)C2 | 1.28% (inactive)
38 | CCOC(=O)C1C(=O)OC2(CCCC2)C1C(=O)OCC (stereo not given) | 1.9% (inactive)
39 | Brc1ccc(-c2n(-c3ccccn3)c3ccccc3[n+]2-c2ccccn2)cc1 | 76.4% (active)
40 | CCOC(=O)c1sc(NC(=O)CCN2CCOCC2)c(C(=O)OCC)c1C | 1.01% (inactive)
41 | COC(=O)c1ccc(CSc2nncn2N)cc1 | 1.91% (inactive)
42 | COc1ccc(OCc2cc(C(=O)NCC3(C)COC3)no2)c(Cl)c1 | -0.36% (inactive)
43 | CCOc1ccc(-n2c(SCC(=O)Nc3ccc(OC)cc3)nc3sc4c(c3c2=O)CCN(C)C4)cc1 | 4.44% (inactive)
44 | CC(C)c1nc(CNC(=O)CC2C(=O)NCCN2Cc2cccc(F)c2F)cs1 (stereo not given) | 1.21% (inactive)
45 | CCOc1cc(N2CCOCC2)c(OCC)cc1NC(=O)c1cc(C)nc2ccccc12 | 2.46% (inactive)
46 | CO/N=C(/CS(=O)(=O)c1ccc(Br)cc1)c1ccc(OC)cc1 | 3.47% (inactive)
47 | CCOc1ccc(S(=O)(=O)N2CCC(c3ccccc3)CC2)cc1C(=O)O | 0.33% (inactive)
48 | COc1ccc2c(c1)c(=Cc1ccc(N(C)C)cc1)c1cc(-c3ccccc3)[n+](C)n12 | 73% (active)
49 | O=C(c1n[nH]c2c1CCC2)N1CCCC(Nc2cccc(F)c2)C1 (stereo not given) | 3.32% (inactive)
50 | CC(=O)c1ccccc1NC(=O)COC(=O)C1COc2ccccc2O1 (stereo not given) | -0.13% (inactive)
51 | Cc1ccc(C)c(NC(=O)c2ccc(OC(=O)c3ccco3)cc2)c1 | 4.94% (inactive)
52 | C=C1c2c(Cl)ccc(O)c2C(O)=C2C(=O)[C@]3(O)C(O)=C(C(N)=O)C(=O)[C@@H](N(C)C)[C@@H]3[C@@H](O)C12 (stereo not given in full) | 7.25% (inactive)
53 | CCOc1ccc(N(CC(=O)NCCOc2ccccc2OC)S(=O)(=O)c2ccccc2)cc1 | 2.61% (inactive)
54 | COC(=O)c1ccc2nc(-c3cccc(Br)c3)c(Cc3ccc(OC)cc3C)n2c1 | 8.39% (inactive)
55 | C=CCN(C(=O)[C@@H](CCCC)[C@@H](O)c1ccc(Cl)cc1)c1ccccc1 | 3.23% (inactive)
